Assay outcomes deposited in PubChem BioAssay by several laboratories.
PriA SSB inh: inhibitors of Klebsiella pneumoniae PriA binding to SSB C-terminal tail, primary screen, biochemical, AlphaScreen; AlphaScreen SSBct-PriA binding, biotinylated peptide; inhibition, % at 33 µM; 430,000 tested, 0.6% active; in the data active = inhibition mostly above about 37%, no sharp cut-off; inactive = mostly below about 20%;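 note: plate controls were negative control peptide for no effect and reference peptide for full effect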
PrPC surface inh: inhibitors of human cell surface prion protein PrPC, primary screen, cell-based, TR-FRET; Major prion protein (Homo sapiens), P04156; TR-FRET read-out; inhibition, % at 13.8 µM; 370,000 tested, 0.43% active; AID 720596, 2013; in the data active = inhibition above about 24%; note: 0% = median of the test wells and 100% = reference compound wells
CCHF vOTU inh: CCHFV vOTU protease inhibitors, primary screen, biochemical, Pep-AMC substrate, fluorescence; Crimean-Congo hemorrhagic fever virus L polyprotein viral ovarian tumor (vOTU) protease …; inhibition, % at 11.5 µM; 370,000 tested, 0.55% active; AID 651958, 2012; in the data active = inhibition above about 30%; note: 0% = vehicle wells with enzyme and 100% = no enzyme wells
TcdB inh: TcdB glycohydrolase inhibitors, primary screen, biochemical, single point, plate reader. Toxin B (Clostridioides difficile), P18177. TcdB glycohydrolase enzymatic assay. inhibition, % at 9.99 µM. 350,000 tested, 0.24% active. AID 652162, 2013; in the data active = inhibition above about 10%
Target sequence (P18177 whole entry, looked up): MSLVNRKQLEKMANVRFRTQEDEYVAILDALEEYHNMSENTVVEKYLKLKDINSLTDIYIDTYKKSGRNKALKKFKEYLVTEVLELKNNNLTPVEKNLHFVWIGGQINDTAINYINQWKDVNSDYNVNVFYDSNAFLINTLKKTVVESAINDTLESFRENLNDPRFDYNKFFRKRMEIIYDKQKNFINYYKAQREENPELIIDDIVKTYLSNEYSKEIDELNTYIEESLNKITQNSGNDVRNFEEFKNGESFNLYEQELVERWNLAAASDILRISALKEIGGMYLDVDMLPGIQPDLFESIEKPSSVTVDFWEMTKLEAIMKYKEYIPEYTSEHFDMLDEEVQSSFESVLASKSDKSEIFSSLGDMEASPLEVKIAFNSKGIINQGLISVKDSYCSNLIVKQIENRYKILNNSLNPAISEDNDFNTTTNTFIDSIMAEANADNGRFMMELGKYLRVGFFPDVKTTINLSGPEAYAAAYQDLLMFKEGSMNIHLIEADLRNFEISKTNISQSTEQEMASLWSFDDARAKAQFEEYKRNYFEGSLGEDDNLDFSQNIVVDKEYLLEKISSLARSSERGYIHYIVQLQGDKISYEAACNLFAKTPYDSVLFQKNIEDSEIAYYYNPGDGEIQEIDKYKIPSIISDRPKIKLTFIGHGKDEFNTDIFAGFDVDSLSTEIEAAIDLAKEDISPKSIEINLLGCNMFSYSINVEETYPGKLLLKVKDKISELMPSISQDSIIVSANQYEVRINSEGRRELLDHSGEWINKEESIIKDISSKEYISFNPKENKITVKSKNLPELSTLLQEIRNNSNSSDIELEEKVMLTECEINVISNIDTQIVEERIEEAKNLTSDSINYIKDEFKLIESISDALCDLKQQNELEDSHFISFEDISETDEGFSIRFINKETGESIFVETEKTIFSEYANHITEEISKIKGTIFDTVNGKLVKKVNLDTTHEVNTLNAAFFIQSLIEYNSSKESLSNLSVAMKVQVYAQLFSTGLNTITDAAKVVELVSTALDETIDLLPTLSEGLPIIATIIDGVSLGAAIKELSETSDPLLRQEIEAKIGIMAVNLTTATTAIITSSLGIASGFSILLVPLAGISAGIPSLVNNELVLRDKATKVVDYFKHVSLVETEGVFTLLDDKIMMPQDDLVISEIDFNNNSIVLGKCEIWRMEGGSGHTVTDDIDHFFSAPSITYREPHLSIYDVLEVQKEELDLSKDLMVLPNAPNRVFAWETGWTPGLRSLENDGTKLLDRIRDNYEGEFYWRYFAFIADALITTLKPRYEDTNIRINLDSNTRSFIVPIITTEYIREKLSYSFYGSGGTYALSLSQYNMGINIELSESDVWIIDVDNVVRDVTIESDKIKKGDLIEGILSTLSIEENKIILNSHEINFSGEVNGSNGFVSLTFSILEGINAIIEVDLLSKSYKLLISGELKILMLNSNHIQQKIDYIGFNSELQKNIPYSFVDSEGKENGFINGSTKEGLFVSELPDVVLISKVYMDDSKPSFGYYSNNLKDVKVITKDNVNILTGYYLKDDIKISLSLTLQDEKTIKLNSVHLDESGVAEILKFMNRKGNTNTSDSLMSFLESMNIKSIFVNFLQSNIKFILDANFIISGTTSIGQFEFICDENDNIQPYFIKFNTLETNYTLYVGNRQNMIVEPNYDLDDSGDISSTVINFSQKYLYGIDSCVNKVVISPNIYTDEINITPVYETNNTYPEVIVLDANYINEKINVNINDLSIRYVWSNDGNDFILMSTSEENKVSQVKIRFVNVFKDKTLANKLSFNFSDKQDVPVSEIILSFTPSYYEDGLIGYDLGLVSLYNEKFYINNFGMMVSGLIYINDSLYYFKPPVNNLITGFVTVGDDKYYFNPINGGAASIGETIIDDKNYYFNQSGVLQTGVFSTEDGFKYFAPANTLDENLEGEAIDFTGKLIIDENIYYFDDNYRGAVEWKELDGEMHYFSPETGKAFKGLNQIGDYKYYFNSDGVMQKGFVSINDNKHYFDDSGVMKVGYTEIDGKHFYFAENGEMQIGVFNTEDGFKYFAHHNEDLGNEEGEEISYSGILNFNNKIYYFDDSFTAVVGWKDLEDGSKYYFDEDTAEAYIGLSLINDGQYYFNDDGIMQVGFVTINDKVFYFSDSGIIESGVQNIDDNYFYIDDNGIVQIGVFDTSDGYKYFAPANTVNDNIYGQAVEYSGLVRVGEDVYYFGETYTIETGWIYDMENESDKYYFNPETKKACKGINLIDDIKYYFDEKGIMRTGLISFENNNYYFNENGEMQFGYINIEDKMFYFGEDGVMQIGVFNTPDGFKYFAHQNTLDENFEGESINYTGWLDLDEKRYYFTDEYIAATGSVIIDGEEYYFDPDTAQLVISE
Vc quorum ag: inducers of Vibrio cholerae quorum light production without autoinducers, primary screen, BH1578 luxS cqsA deficient, single point; V. cholerae BH1578 lux reporter, luminescence, 6 h; activation, % at 18.7 µM; 350,000 tested, 0.16% active; AID 588436, 2011; in the data active = activation mostly above about 9.7%, no sharp cut-off
VHR inh abs: VHR1 phosphatase inhibitors, primary screen, biochemical, absorbance, uHTS; inhibition, % at 13.3 µM; recombinant VHR phosphatase, pNPP absorbance; AID 1654, 2009; 290,000 tested, 0.52% active; in the data active = inhibition above about 50%
Numbers without * were called inactive; i = inactive; . = no result given; ! = not active in a repeat. Hits are enriched below; roughly 1.5% of the tested compounds scored in any of these assays.

SMILES | PriA SSB inh | PrPC surface inh | CCHF vOTU inh | TcdB inh | Vc quorum ag | VHR inh abs
O=C(NCCC(O)c1ccc2c(c1)OCO2)c1ccc(Cl)s1 (stereo not drawn) | 37.0* | . | . | . | . | .
COc1ccc(CC(=O)Nc2ccc3c(c2)NC(=O)C(C)(C)CO3)cc1OC | 26.0 | . | . | . | . | .
CSc1cccc(NC(=O)CC2CCCCN2S(=O)(=O)c2ccccc2)c1 (stereo not drawn) | 21.0 | . | . | . | . | .
Cc1csc(C(=O)N2CCC(Oc3ccc(C(F)(F)F)cn3)CC2)c1 | -8.0 | . | . | . | . | .
Cn1ccc(C(=O)Nc2ccc(F)cc2F)n1 | -7.0 | . | . | . | . | .
Oc1cc(Nc2ccncc2)cc2cccnc12 | 103.9* | -20.1 | 13.9 | -4.5 | -3.6 | .
O=C(O)CS(=O)(=O)c1ccc(F)cc1 | -17.0 | . | . | . | . | .
CC(=NNC(=O)C1CCCN(S(=O)(=O)c2ccccc2)C1)c1ccccn1 (stereo not drawn) | 48.8* | . | . | . | . | .
O=C(Nc1ccccc1F)c1cc(C2CCN(C(=O)Cc3noc4ccccc34)CC2)[nH]n1 | 62.0* | . | . | . | . | .
Cc1ccc(CNC(=O)CSc2nccnc2N2CCN(c3cccc(C)c3C)CC2)cc1 | -7.0 | . | . | . | . | .
CC(C)(C)N1C(=O)Cc2c1nc(N)c1c(N)nc(N3CCCCC3CO)c(C#N)c21 (stereo not drawn) | 29.9 | . | . | . | i | 57.5*
O=C(NCCCn1ccnc1)C(=O)NCC1OCCN1S(=O)(=O)c1ccc2c(c1)OCCO2 (stereo not drawn) | 23.0*! | -6.7 | -1.6 | -0.6 | 0.3 | 20.6
O=[N+]([O-])c1nn(-c2cccc(Cl)c2)n(O)c1=NC1CCCCCC1 | 66.4* | . | . | . | . | .
c1coc(CNc2nc(N3CCCCC3)nc3ccccc23)c1 | -5.8 | -8.0 | -7.7 | . | -10.9 | 6.5
COc1ccc(NC(=O)CSc2n[nH]c(-c3ccccn3)n2)cc1 | 67.3* | -1.8 | -1.8 | 0.6 | i | -13.7
COc1cnc(-c2ccccn2)nc1Oc1cc(Cl)cc(Cl)c1 | 62.5* | . | . | . | . | .
COc1ccccc1NC(=O)CSc1n[nH]c(-c2ccccn2)n1 | 76.7* | -0.6 | 9.9 | 1.7 | -0.2 | -8.1
COc1ccc(Cl)cc1S(=O)(=O)Nc1ccc2c(c1)N(C(=O)C(C)(C)C)CC2 | 8.0 | . | . | . | . | .
COc1cccc(C(=O)Nc2nc(-c3cc(Cl)ccc3Cl)cs2)c1OC | -24.0 | . | . | . | . | .
COc1ccc(-c2ccc(=O)n(CCCNC(=O)Cc3ccc(F)cc3)n2)cc1 | -21.0 | . | . | . | . | .
OC(Cn1c2ccccc2c2ccccc21)C[n+]1cccc2ccccc21 (stereo not drawn) | -6.8 | -31.6 | -2.1 | . | -0.2 | 56.7*
COc1ccc(N(CC(=O)NCCSc2ccccc2)S(C)(=O)=O)cc1 | -7.6 | -0.2 | -14.7 | -2.1 | 0.7 | 23.4
CN(c1ncnc2nc[nH]c12)C1CCCCC1 | 7.0 | . | . | . | . | .
COc1ccc(CN2CCOCCOCCOCCOCCOCC2)cc1 | 2.2 | 6.0 | -18.5 | -2.1 | -0.4 | 17.0
CCn1c(SCC(=O)NCC(=O)Nc2ccc(F)cc2)nnc1-c1cccs1 | -6.8 | -1.7 | -9.3 | . | 24.8* | 29.9
SMILES | PriA SSB inh | PrPC surface inh | CCHF vOTU inh | TcdB inh | Vc quorum ag | VHR inh abs
Cc1ccc2cc(C#N)c(N3CCN(C(=O)c4cccs4)CC3)nc2c1 | -21.2 | 9.8 | 0.8 | -7.4 | -0.3 | 51.0*
CC1CCCC(C)N1C(=O)c1ccc(CS(=O)(=O)c2ccccc2)cc1 (stereo not drawn) | -0.2 | -8.1 | -8.8 | 0.6 | i | 53.4*
CC(=NNC(=O)c1cccc2ccccc12)c1ccccn1 | 66.1* | . | . | . | . | .
COCCN1CCCc2ccc(NC(=O)c3ccc(Br)cc3)cc21 | 61.0* | . | . | . | . | .
Cc1nc(N)nc(N)c1Oc1ccc(Cl)cc1 | 3.6 | -0.1 | 2.9 | 1.2 | 525.6* | .
CO[C@@H](CNS(=O)(=O)c1ccc(C(F)(F)F)cc1)c1cccc(F)c1 | -13.0 | . | . | . | . | .
Nc1cc(O)c2ncccc2c1 | 140.0* | . | . | . | . | .
O=C(Nc1ccc(NC(=O)C2CCCCC2)nc1)c1ccccn1 | 2.4 | 2.2 | 5.9 | 0.3 | i | 57.4*
C[C@@H]1CN(c2c(F)c(N)c3c(=O)c(C(=O)O)cn(C4CC4)c3c2F)C[C@H](C)N1 | . | . | . | . | . | 25.6
CC(Nc1cccc2ccccc12)C(=O)NN=Cc1ccccn1 (stereo not drawn) | 85.1* | . | . | . | . | .
CCOc1ccccc1N1CCN(C(=O)c2ccccc2)CC1 | 1.0 | 14.0 | 4.5 | . | -16.7 | 9.9
CN(C)c1ccc(C=Nc2nnc(NC(=O)c3ccccc3Br)s2)cc1 | 2.0 | . | . | . | . | .
O=C(COc1ccc(F)cc1)Nc1nc(-c2ccccn2)cs1 | 58.2* | 0.0 | 7.5 | 2.2 | 2.5 | .
c1ccc(-c2cnc(-c3ccccn3)nn2)cc1 | 69.3* | -13.1 | -4.2 | -0.1 | 5.0 | .
COc1ccc(CCN2CCCC(CN(C)Cc3cc(OC)ccc3OC)C2)cc1 (stereo not drawn) | 3.3 | -3.6 | -4.1 | -0.7 | 0.2 | -1.9
COc1ccc(Br)cc1/C=C/c1ccc2cccc(O)c2n1 | -6.8 | -16.2 | 18.8 | 1.3 | i | 56.9*
C=C=Cn1c(C2CC(=O)N(c3ccc(CC)cc3)C2)nc2ccccc21 (stereo not drawn) | 3.0 | . | . | . | . | .
O=C(CCc1ccccc1)Nc1ncn[nH]1 | -3.7 | 7.8 | -2.5 | . | 0.7 | 52.7*
Cc1cc(C)c(S(=O)(=O)N2CCN(C(=O)c3c(C)nn(-c4ccccc4)c3Cl)CC2)c(C)c1 | 44.2* | 4.6 | 13.2 | 3.0 | i | .
CCCCCC(=O)Nc1nc(C)c(-c2csc(Nc3cc(OC)ccc3OC)n2)s1 | -5.2 | -6.7 | 26.2 | 0.3 | i | 51.2*
COCC(=O)N1CCCc2ccc(NC(=O)Cc3ccsc3)cc21 | 35.0* | . | . | . | . | .
Cc1cc(N=Nc2ccc(Cl)cc2)cc(CN2CCCC2)c1O | 72.0* | 1.6 | 9.7 | 1.1 | -0.3 | -19.4
CNC(=O)C(=O)NCC1OCCN1S(=O)(=O)c1ccc([N+](=O)[O-])cc1 (stereo not drawn) | -10.6 | -33.0 | -1.4 | . | i | 0.1
COc1ccc(-n2cc(-c3ccc(OC)c(OC)c3)[nH]c2=S)cc1 | 4.3 | 1.7 | -12.7 | 1.3 | 3.1 | 50.6*
CC(=O)OC[C@H]1O[C@@H](Sc2cccc3cccnc23)[C@H](OC(C)=O)[C@@H](OC(C)=O)[C@H]1OC(C)=O | 40.2* | 1.6 | -13.8 | 1.1 | -0.5 | -13.1
